# ChEMBL document CHEMBL4513216, “Probing the Open Global Health Chemical Diversity Library for Multistage-Active Starting Points for Next-Generation Antimalarials” (ACS Infect Dis, 2020)
# About 8,600 (12%) of roughly 69,000 compounds showed an effect of 50% or more. The full list was thinned out, with strong results kept by preference.
# System: Plasmodium berghei
# Assay: Screen against P. berghei liver stage (PbLuc), transformed with Luciferase, at 10uM
# Format: functional, HepG2
# Conditions: tested at 10 uM
row,Compound,INHIBITION
1,Cc1cc(CCC(=O)N2CCCC2)nc(C2CCCN2)n1 (stereo unspecified),24.8%
2,Cc1cc(C(=O)N2CC[C@H]3[C@H](C[C@@H](CN4CCCC4)N3C)C2)c(C)o1,39.5%
3,CNC(=O)C1(C)CN(S(=O)(=O)c2cccc(OC)c2)CCO1 (stereo unspecified),11.175%
4,Cc1c(Br)cccc1C(=O)NCCC1CCCNC1 (stereo unspecified),28.6%
5,CCc1ncc(C(=O)N2CC(N3CCCCC3)C2)cn1,13.9%
6,CN(CCCc1cc(-c2ccc(F)cc2)n(C)n1)CC(N)=O,-65.6%
7,Cn1cnc2cc(C(=O)NS(=O)(=O)c3ccc(F)cc3)ccc21,28.4%
8,CCc1nc2n(n1)CC(NCc1cnn(-c3ccccc3)n1)CC2 (stereo unspecified),10.9165%
9,CCN(Cc1nc(COC)no1)Cc1cc2ccc(F)cc2[nH]c1=O,0.546%
10,COCCN1CCC2(CC1)CC(NC(=O)CC1CC1)c1ccccc1O2 (stereo unspecified),56.8%
11,CC(NC(=O)NCc1ccc(Cl)s1)c1ccccn1 (stereo unspecified),17.7%
12,COc1cc2cc3c(nc2cc1OC)OCCN(Cc1cccs1)C3,-3.94%
13,Cc1noc(C)c1CN1CC[C@H]2OCC[C@@]2(C(=O)N2CCCO2)C1,37.5%
14,O=C(Cc1ccc(F)cc1)N1CCn2c(Cn3cncn3)cnc2C1,57.9%
15,NC(=O)Nc1cccc(Oc2ccccn2)c1,-1.58%
16,Cc1nc(C)n(CC2CCCN2CCC(=O)N2CCCCC2)n1 (stereo unspecified),-8.11%
17,COCc1cc(N2CCOC(c3ccc(F)cc3)C2)ncn1 (stereo unspecified),38.3%
18,O=C(N1CCCC1)N1CCC2(CC1)CN(c1cccnc1)C(=O)CO2,82.9%
19,O=C(c1cc[nH]n1)N1CCCC1c1ccccn1 (stereo unspecified),13.5%
20,Cc1ccc(NC(=O)Nc2c[nH]c(=O)[nH]c2=O)c(Cl)c1,3.77%
21,CN(C)CC1CN(C(=O)CCc2ccccc2)Cc2nccn2C1 (stereo unspecified),-41.8%
22,Cc1ncsc1CN1C[C@@H]2COC[C@]2(C(=O)NCC2CC2)C1,39.2%

row,Compound,INHIBITION
1,CN(C)C(=O)CCNC(=O)Nc1cccc(Cl)c1-n1cccn1,-10.3%
2,CN1CCN(C(=O)CCn2c(C(F)(F)F)cc3cccnc32)CC1,-15.3%
3,CCSc1cc(C(=O)NCCNC(=O)Cc2ccccc2)ccn1,26.9%
4,Cc1cnc2c(S(=O)(=O)N(C)C3CCS(=O)(=O)C3)cccc2c1 (stereo unspecified),22.3%
5,CC(C)n1[nH]c(=O)c2c1NC(=O)CC2c1cccc(O)c1 (stereo unspecified),-47%
6,CN1CCCC2(CCN(Cc3cncn3C3CCCCC3)C2)C1=O (stereo unspecified),62.1%
7,Cc1cccc(CN2CCC3(CC2)CC(Oc2cccnc2)C3)n1,0.923%
8,Cc1cc(CN(C)Cc2ncc(C(C)(C)C)o2)no1,-30.5%
9,Cc1c(C2CCCN(C(=O)c3ccn(C)n3)C2)n2c(nc1=O)CCC2 (stereo unspecified),-9.32%
10,O=C1O[C@@H]2CN(c3ncccn3)C[C@@H]2N1CCCc1ccc(F)cc1,83.8%
11,CCc1nc(CN(C)C(=O)CSC)no1,-4.96%
12,CCCS(=O)(=O)N1CCC2(CCN(Cc3cccc(F)c3)C2=O)C1 (stereo unspecified),16.8%
13,Cn1ccc(C(=O)N2CCC(Cc3ccc4ncccc4c3)CC2)n1,28.1%
14,COC(=O)c1cc(OCC2CCC2)cc(C(=O)NC2CCC(O)CC2)c1 (stereo unspecified),7.12%
15,COC1CCN(c2ccc(NC(=O)C3CC3)cc2C(F)(F)F)CC1,95.8%
16,c1cncc(-c2ccc3c(c2)CCC32CCNCC2)c1,57.1%
17,CCCN1C(=O)[C@@H]2CC[C@H]1CN(S(=O)(=O)c1cccc(Cl)c1)C2,-26.8%
18,COCCN1C[C@@H]2CN(Cc3cccc(C)n3)C[C@@H]2C1=O,14.1%
19,CCc1ncc2c(n1)CN(CC1CCCCO1)CC2 (stereo unspecified),9.35%
20,Cn1ncc2c1CCCC2NCc1cccc2c1OCCCO2 (stereo unspecified),50.3%
21,CC(NC(=O)N1CCC(CO)CC1)c1csc2ccccc12 (stereo unspecified),55.5%
22,COc1nc2ccn(CCc3scnc3C)c(=O)c2cc1C#N,45.7%

row,Compound,INHIBITION
1,CN1[C@H](Cn2cncn2)C[C@@H]2CN(C3CCOCC3)CC[C@@H]21,34.6%
2,Nc1cc2c(nn1)CCN(C(=O)Cc1ccc3c(c1)CCCC3)C2,8.4%
3,CN(C)C(=O)NCc1ncn2c1CN(Cc1cccs1)CCC2,52.3%
4,CN(C)CCNC(=O)CCn1ncc2c(Cl)cccc21,55.7%
5,COCC1c2c(cnn2C)CCN1Cc1ccc(C)o1 (stereo unspecified),34.4%
6,CCCC1C=CCN1C(=O)c1cc(COc2ccccc2)[nH]n1 (stereo unspecified),-1.49%
7,O=C(C1CCCC1)N1CCC(c2ncc3c(n2)CCNC3)C1 (stereo unspecified),-32.2%
8,Cc1ccoc1C1=NNC(=CN2CCn3c(nnc3C3CC3)C2)O1,5.97%
9,O=C(NCC1(O)COCCN(Cc2cccc(O)c2)C1)c1cnccn1 (stereo unspecified),-25.3%
10,COc1cc(N2CCC3(CC2)CC(N2CCN(C)CC2)CO3)ncn1 (stereo unspecified),26%
11,Cc1nc(CN2CCN(c3cncc(Cl)n3)CC2)no1,14.6%
12,Cc1nsc(N2CCN(CC(=O)NCc3ccc(F)cc3)CC2)n1,40.9%
13,O=C(NCc1nnc2n1CCCCC2)N(Cc1ccncc1)C1CC1,26.5%
14,O=C1CCC2(CCN(c3cccc(C(F)(F)F)n3)CC2)CN1CCO,47.9%
15,Cc1noc(C)c1CN(C)Cn1nccc1-c1cccnc1,36.2%
16,CCc1nc(C)ncc1C(=O)N1CC(=O)N(C)c2ccccc21,28.7%
17,c1cnn(CCCO[C@@H]2CC[C@H]3[C@H]2OCCN3CC2CC2)c1,53%
18,CN(Cc1cnc(N)nc1)CC1CCCN(CCc2ccc(Cl)cc2)C1 (stereo unspecified),-7.94%
19,c1csc(CN2CCOCC3(CCN(C4CCOCC4)C3)C2)n1 (stereo unspecified),63.1%
20,COc1cn(CC(N)=O)c(CSc2nc(C)cc(C)n2)cc1=O,24%
21,Cc1cc(C[S+]([O-])Cc2ccccc2F)on1 (stereo unspecified),10.1%
22,Cc1ccc(N2CCc3sc(C(=O)NCCN4CCCC4)cc32)nn1,-15.2%
